Here are results for 16 sequences from the supplement of paper PMC6555819.

Holding throughout (test): PBM binding z-score (relative to random genomic background probes); higher = stronger binding; sequences stand for … in GC…GCGATTGACAGCGTAGAATGAAGG
The test system of test [1] is RARb homodimer (NR concentration 270 nM). In short, it runs like this: (§1)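 For binding z-scores, the reference was random background probes on custom Agilent 4×180K protein-binding microarrays. These arrays were incubated 1 h with ligand-free nuclear receptor dimers in PBS pH 7.4, 2% milk, 0.02% Triton X-100, 1 mM DTT, 0.2 mg/mL BSA and 0.4 mg/ml salmon testes DNA. Fluorescence was scanned after antibody detection of each partner (one per run) and regression-normalized.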

The subject of test [2] is RARg:RXRa (NR concentration 270 nM, RXRa partner concentration 90 nM). In short, it runs like this:
as §1

For test [3], the system named is RARg homodimer (NR concentration 270 nM). In short, it runs like this:
as §1

In test [4] the test system is RXRa DBDmut IVT, anti-RXR (DBD mutation: RXRa K156A/R161A, NR concentration 90 nM). In short, it runs like this:
as §1

The subject of test [5] is RXRa homodimer (NR concentration 180 nM). In short, it runs like this: as §1
Test [6] relates to THRa:RXRa (NR concentration 90 nM, RXRa partner concentration 90 nM). In short, it runs like this:
as §1

The test system of test [7] is THRa homodimer (NR concentration 90 nM). In short, it runs like this:
as §1

Test [8] relates to VDR:RXRa (NR concentration 270 nM, RXRa partner concentration 90 nM). In short, it runs like this: as §1
The subject of test [9] is VDR homodimer (NR concentration 270 nM). In short, it runs like this: as §1

Consider AGTCAAAGTTCAGGACGAGGAAACGTAAAGCACG, for which the PBM binding z-score in [1] turned out to be 2.85; in test [2], 4.29; in test [3], 4.75; in test [4], 2.81; in test [5], 3.17; in test [6], 2.42. Further, the PBM binding z-score in [7] was found to be 0.288; in test [8], 2.2; in [9] it was 1.64.

Turning to ATCGAAAGGTCGAGAGGTGAGTATACAGAAAGGC, the PBM binding z-score is 3 in [1]; 4.69 in [2]; 4.09 in [3]; 0.518 in test [4]; 4.53 in [5]; 2.37 in test [6]. Also, the PBM binding z-score is -0.0205 in test [7], 2.73 in [8] and 0.542 in [9].

Take TAGCCTAGGTCTTGCGGGCCAGTATAGTGTCGGC: the PBM binding z-score is -0.413 in [1]; -0.507 in test [2]; -0.639 in test [3]; -1.09 in test [4]; -0.623 in test [5]; -0.606 in test [6]. The PBM binding z-score is -1.12 in test [7], -0.977 in test [8] and -1.13 in [9].

As for CCTACTGCGCCATTCAGAGGTCATTGATCATATG, the PBM binding z-score in test [1] was 3.92; in test [2], 3.36; in test [3], 2.53; in test [4], 1.73; in [5], 3.92; in test [6], 3.37. Also, the PBM binding z-score in test [7] came to 2.07; in [8], 3.85; in test [9] it was 3.47.

As for CCAGACAGGCGAGAAGGTAACTCAGCCTCGATTA, the PBM binding z-score in test [1] was -0.738; in test [2], -0.546; in test [3], -0.427; in test [4], -0.382; in test [5], -0.473; in [6] it was -0.499. The values for the PBM binding z-score in [7], in test [8] and in test [9] were -0.402, -0.665 and -0.366, respectively.

Consider CTTGCTAGGTCAATGGTCAGCTAAAGCAGCTCGC, for which the PBM binding z-score turned out to be 2.82 in [1]; 3.48 in [2]; 4.68 in test [3]; 1.61 in test [4]; 2.34 in test [5]; 2.13 in test [6]. The PBM binding z-score in test [7] was 0.43; in [8], 0.921; in test [9], -0.158.

CGTCCCAGGTCAAAGGTCAGTGAAGAGATGACGG: the PBM binding z-score in [1] came to 5.2; in test [2], 7.98; in [3], 7.02; in test [4] it was 2.62; in test [5], 9.93; in test [6], 4.99. The results for the PBM binding z-score in test [7], in test [8] and in [9] were 2.8, 6.07 and 2.7, respectively.

Take AGAATGAGATTATTAAGATCAGGGAATTGCGGTC: the PBM binding z-score in test [1] was -0.433; in [2], -0.202; in test [3] it was 0.0706; in test [4], -0.35; in test [5], -0.434; in test [6], -0.315. Moreover, the PBM binding z-score in test [7] is -0.66; in test [8], -0.494; in test [9] it was -0.308.

Take GTACCAAGGTGAATAGGTCGTTGTTGAGTAGGCG: the PBM binding z-score was 1.89 in test [1]; 2.4 in test [2]; 1.05 in test [3]; 0.135 in test [4]; 1.64 in test [5]; 1.81 in [6]. The PBM binding z-score came out at 0.601 in test [7], 0.825 in test [8] and 0.168 in [9].

Take CAAACTAGGTCACAGAGGTCAAAGTACGTGCGTA: the PBM binding z-score in [1] came out at 5.51; in test [2], 7.48; in test [3], 7.65; in [4] it was 3.46; in [5] it was 7.8; in test [6], 4.75. For the same sequence, the PBM binding z-score in test [7] was determined as 2.64; in test [8], 7.94; in test [9], 6.77.

As for CCTACTGGGCCAAAGGTCATTAATTCCAATGCTC, the PBM binding z-score came to 4.19 in test [1]; 5.3 in [2]; 4.49 in test [3]; 1.34 in test [4]; 6.16 in test [5]; 3.01 in test [6]. Also, the PBM binding z-score in [7] amounted to 0.695; in [8] it was 4.22; in [9] it was 2.77.

As to ATCTCTAGGAAACCAAGTTCAGTGAATGCCGAAC, the PBM binding z-score was found to be 1.32 in test [1]; 0.329 in [2]; 0.454 in [3]; 0.614 in test [4]; 0.323 in test [5]; 0.46 in [6]. Moreover, the PBM binding z-score in test [7] is 0.191; in [8], 1.49; in test [9], 2.72.

Take TTACCAAGGTGAGATGAGGTCGTTGATCCAACTC: the PBM binding z-score in test [1] is 1.54; in [2], 1.49; in test [3], 1.26; in [4], 0.446; in [5], 1.85; in [6] it was 4.77. Besides, the PBM binding z-score worked out at 2 in test [7], 4.7 in test [8] and 2.31 in [9].

With CCGACTGGGGCAATGTTACCATAACGCACAGCCA, the PBM binding z-score in test [1] was -0.131; in test [2], 0.0448; in test [3], 0.359; in [4] it was -0.0343; in [5], -0.0938; in [6], -0.53. Also, the PBM binding z-score is -0.342 in [7], -0.586 in test [8] and -0.569 in test [9].

Consider CGTCCAAGGTCAGCAGGTCAGTGAGAGCGACGTG, for which the PBM binding z-score was determined as 5.13 in test [1]; 6.35 in test [2]; 6.67 in test [3]; 2.46 in test [4]; 5.29 in test [5]; 4.01 in test [6]. Besides, the values for the PBM binding z-score in [7], in test [8] and in [9] were 2.56, 4.04 and 1.93, respectively.

Regarding CGCCCAAGGTCAAAGGTCAGTGAAGAGATGACGG, the PBM binding z-score in [1] was determined as 5.66; in [2], 8.68; in test [3] it was 8.27; in test [4], 3.9; in [5], 10; in test [6], 4.83. In addition, the results for the PBM binding z-score in test [7], in test [8] and in test [9] were 2.31, 6.61 and 3.24, respectively.
